# From PubChem BioAssay (EPA / NIEHS)
# Active and inactive are the calls of the source. Rule for the calls: active = hit-call score of the fitted dose curve at least 0.9, where 1 is the maximum; inactive = score below 0.9.
# Columns and labels:
# [1] = molecular target: Hypoxia-inducible factor 1-alpha (Homo sapiens) (UniProt Q16665); assay: ATG_HIF1a_CIS: Attagene CIS-FACTORIAL HepG2 Assay for human Hypoxia Inducible Factor 1 (HIF1A) (AID 2282951); details: HepG2 Attagene cis-factorial HIF1a reporter transcription; actives raise or lower the signal
# Sequence of Hypoxia-inducible factor 1-alpha (Homo sapiens) (Q16665 whole entry, looked up): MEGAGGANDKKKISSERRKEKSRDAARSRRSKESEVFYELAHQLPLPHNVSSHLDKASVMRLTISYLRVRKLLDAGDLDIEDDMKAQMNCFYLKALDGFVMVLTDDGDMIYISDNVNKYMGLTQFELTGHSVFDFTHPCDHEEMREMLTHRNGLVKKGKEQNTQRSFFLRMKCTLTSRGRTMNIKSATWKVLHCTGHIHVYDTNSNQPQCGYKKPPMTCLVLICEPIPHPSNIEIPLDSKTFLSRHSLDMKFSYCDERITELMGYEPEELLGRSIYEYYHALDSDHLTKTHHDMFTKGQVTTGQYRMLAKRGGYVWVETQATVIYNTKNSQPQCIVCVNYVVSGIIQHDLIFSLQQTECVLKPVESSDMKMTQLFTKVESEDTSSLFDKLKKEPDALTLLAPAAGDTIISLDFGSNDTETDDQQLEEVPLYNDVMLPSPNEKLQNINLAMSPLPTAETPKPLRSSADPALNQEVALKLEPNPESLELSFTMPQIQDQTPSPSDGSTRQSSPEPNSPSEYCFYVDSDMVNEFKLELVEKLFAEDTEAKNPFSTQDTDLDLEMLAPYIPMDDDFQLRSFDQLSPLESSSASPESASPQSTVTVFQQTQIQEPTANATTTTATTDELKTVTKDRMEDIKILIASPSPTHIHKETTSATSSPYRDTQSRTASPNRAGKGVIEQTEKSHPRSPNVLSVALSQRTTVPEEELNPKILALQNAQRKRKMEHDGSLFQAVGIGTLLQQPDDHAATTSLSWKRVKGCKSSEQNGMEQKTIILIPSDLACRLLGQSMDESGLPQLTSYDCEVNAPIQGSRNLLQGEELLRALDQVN
# In short: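 In this multiplexed cell assay, HepG2 cells bearing transfected cis reporters are dosed for 24 h and reporter mRNA is read by RT-PCR plus capillary electrophoresis; signal increases and decreases are both scored against DMSO.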
# [2] = molecular target: Hepatocyte nuclear factor 6 (Homo sapiens) (UniProt Q9UBC0); assay: ATG_HNF6_CIS: Attagene CIS-FACTORIAL HepG2 Assay for human Hepatocyte Nuclear Factor 6 (HNF6) (AID 2282952); details: HepG2 Attagene cis-factorial HNF6 reporter transcription; actives raise or lower the signal
# Sequence of Hepatocyte nuclear factor 6 (Homo sapiens) (Q9UBC0 whole entry, looked up): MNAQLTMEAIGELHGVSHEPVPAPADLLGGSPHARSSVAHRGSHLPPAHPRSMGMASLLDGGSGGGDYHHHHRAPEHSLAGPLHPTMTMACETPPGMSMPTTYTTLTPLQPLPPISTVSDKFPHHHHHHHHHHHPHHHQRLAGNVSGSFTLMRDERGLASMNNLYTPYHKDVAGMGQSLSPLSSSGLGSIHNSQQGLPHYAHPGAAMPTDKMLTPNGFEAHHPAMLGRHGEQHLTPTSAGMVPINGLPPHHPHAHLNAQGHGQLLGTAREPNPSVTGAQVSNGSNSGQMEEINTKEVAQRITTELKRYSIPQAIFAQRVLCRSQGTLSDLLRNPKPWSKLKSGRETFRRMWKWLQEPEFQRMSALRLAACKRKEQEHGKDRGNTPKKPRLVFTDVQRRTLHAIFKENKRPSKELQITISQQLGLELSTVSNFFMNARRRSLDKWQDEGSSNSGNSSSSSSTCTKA
# In short: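 Activity values derive from bidirectional fitting against DMSO of reporter mRNA levels, measured by capillary electrophoresis of labelled RT-PCR products from HepG2 cells exposed 24 h.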
# [3] = molecular target: Heat shock factor protein 1 (Homo sapiens) (UniProt Q00613); assay: ATG_HSE_CIS: Attagene CIS-FACTORIAL HepG2 Assay for human Heat Shock Transcription Factor 1 (HSE) (AID 2282953); details: HepG2 HSE cis-reporter, Attagene RNA transcription; actives raise or lower the signal
# Sequence of Heat shock factor protein 1 (Homo sapiens) (Q00613 whole entry, looked up): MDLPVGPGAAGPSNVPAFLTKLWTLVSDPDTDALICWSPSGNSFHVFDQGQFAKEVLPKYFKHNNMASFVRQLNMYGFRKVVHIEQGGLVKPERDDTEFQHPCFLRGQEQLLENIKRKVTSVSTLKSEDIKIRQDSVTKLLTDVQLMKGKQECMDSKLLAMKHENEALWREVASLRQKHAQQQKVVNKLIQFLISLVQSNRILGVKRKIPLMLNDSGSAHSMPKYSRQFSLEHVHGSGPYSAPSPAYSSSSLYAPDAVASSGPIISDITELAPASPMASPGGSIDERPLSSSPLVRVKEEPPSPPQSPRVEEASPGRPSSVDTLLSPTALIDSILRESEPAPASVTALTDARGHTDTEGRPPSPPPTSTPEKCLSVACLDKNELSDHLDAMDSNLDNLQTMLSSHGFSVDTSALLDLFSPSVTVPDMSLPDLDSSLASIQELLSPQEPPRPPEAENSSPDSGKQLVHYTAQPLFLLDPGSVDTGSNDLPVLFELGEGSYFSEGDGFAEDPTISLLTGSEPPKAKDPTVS
# In short: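 Liver-derived HepG2 cells carry transiently introduced multiple reporter units governed by cis promoters. Reporter RNA measured 24 h post-dose through reverse transcription, PCR amplification, fluorescent labelling and capillary electrophoresis, normalised to DMSO.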
# [4] = ATG_MRE_CIS: Attagene CIS-FACTORIAL HepG2 Assay for human Metal Responsive Element (MRE) (AID 2282954); details: HepG2 MRE cis-reporter transcription, Attagene multiplex; actives raise or lower the signal
# In short: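 Endogenous MRE-dependent transcription read as reporter mRNA in transiently transfected human HepG2 cells at 24 h. RNA reverse-transcribed, PCR-amplified, labelled and resolved by capillary electrophoresis; gain or loss relative to DMSO.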
# [5] = ATG_PBREM_CIS: Attagene CIS-FACTORIAL HepG2 Assay for human Phenobarbital-responsive Enhancer Module (PBREM) (AID 2282955); details: HepG2 PBREM cis-reporter, Attagene multiplexed transcription; actives raise or lower the signal
# In short: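 After a 24 h incubation with test chemical, transfected HepG2 cells yield total RNA; reporter-specific RT-PCR products are fluorescently labelled, HpaI-digested and resolved by capillary electrophoresis against ROX size standards.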
# [6] = ATG_PXRE_CIS: Attagene CIS-FACTORIAL HepG2 Assay for human Pregnane X Receptor Element (PXRE) (AID 2282957); details: HepG2 Attagene CIS-FACTORIAL PXRE reporter, mRNA; actives raise or lower the signal
# In short: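 Fluorescent capillary electrophoresis of amplified reporter cDNA gave the signal, collected 24 h after dosing HepG2 cells that held transfected cis-element reporter constructs.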
# [7] = ATG_PPRE_CIS: Attagene CIS-FACTORIAL HepG2 Assay for human Peroxisome Proliferator-activated Response Element (PPRE) (AID 2282958); details: HepG2 PPRE cis-element reporter, Attagene transcription factor profiling; actives raise or lower the signal
# In short: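 Multiplexed reporter transcription units under cis-regulatory promoters were transfected into HepG2 cells to capture endogenous factor activity. A 24 h incubation preceded RNA isolation and fluorescent RT-PCR fragment analysis.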
# [8] = ATG_RORE_CIS: Attagene CIS-FACTORIAL HepG2 Assay for human RAR-related Orphan Receptor Element (RORE) (AID 2282959); details: HepG2 Attagene cis-factorial RORE reporter, mRNA; actives raise or lower the signal
# In short: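 Fluorescence intensity of reporter-specific cDNA fragments, separated by capillary electrophoresis, gives the signal. Source: HepG2 liver cells transiently transfected with cis-element reporters and exposed 24 h; DMSO-normalized bidirectional fit.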
# [9] = molecular target: Paired box protein Pax-6 (Homo sapiens) (UniProt P26367); assay: ATG_Pax6_CIS: Attagene CIS-FACTORIAL HepG2 Assay for human Paired Box 6 (PAX6) (AID 2282956); details: HepG2 CIS-FACTORIAL PAX6 reporter transcription, RNA readout; actives raise or lower the signal
# Sequence of Paired box protein Pax-6 (Homo sapiens) (P26367 whole entry, looked up): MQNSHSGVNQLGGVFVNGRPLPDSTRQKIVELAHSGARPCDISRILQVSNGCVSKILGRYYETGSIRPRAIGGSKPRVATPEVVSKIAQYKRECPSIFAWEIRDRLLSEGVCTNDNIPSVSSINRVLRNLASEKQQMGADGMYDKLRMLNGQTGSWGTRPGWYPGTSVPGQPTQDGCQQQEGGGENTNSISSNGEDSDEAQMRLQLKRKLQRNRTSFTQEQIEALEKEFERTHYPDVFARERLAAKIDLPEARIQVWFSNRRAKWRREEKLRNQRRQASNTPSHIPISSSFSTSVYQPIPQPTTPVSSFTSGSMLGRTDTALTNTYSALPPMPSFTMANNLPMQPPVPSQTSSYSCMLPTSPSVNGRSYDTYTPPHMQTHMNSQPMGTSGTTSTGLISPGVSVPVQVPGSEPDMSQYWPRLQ
# In short: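 Fluorescent RT-PCR products separated by capillary electrophoresis report PAX6-linked promoter mRNA in HepG2 cells 24 h post-dose. Curves fitted bidirectionally, DMSO as negative control.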
# [10] = ATG_Sox_CIS: Attagene CIS-FACTORIAL HepG2 Assay for human SRY-box transcription factor (SOX) (AID 2282960); details: HepG2 Attagene cis-factorial SOX reporter, mRNA; actives raise or lower the signal
# In short: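 After 24 h of chemical treatment, transfected HepG2 reporter cells are lysed for total RNA. Transcript levels come from RT-PCR with labelled primer extension and capillary electrophoresis, analysed bidirectionally versus DMSO.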
structure (smiles),measurement,setting,value
COc1ccc(C=O)cc1,outcome,[1],inactive
same,outcome,[2],inactive
same,outcome,[3],inactive
same,outcome,[4],inactive
same,outcome,[5],inactive
same,outcome,[6],inactive
same,outcome,[7],inactive
same,outcome,[8],inactive
COc1cccc(C=O)c1,outcome,[1],inactive
same,outcome,[2],inactive
same,outcome,[3],inactive
same,outcome,[4],inactive
same,outcome,[9],inactive
same,outcome,[6],inactive
same,outcome,[7],inactive
same,outcome,[8],inactive
same,outcome,[10],inactive
C=CC(=O)OCCCCCC(C)C,outcome,[1],inactive
same,outcome,[2],inactive
same,outcome,[3],inactive
same,outcome,[4],inactive
same,outcome,[9],inactive
same,AC50,[6],69.5 µM (active)
same,outcome,[7],inactive
same,outcome,[8],inactive
Nc1ccc(N=Nc2ccc(-c3ccc(N=Nc4c(S(=O)(=O)O)cc5cc(S(=O)(=O)O)c(N=Nc6ccccc6)c(O)c5c4N)cc3)cc2)c(N)c1,outcome,[1],inactive
same,outcome,[2],inactive
same,outcome,[3],inactive
same,outcome,[4],inactive
same,outcome,[5],inactive
same,outcome,[6],inactive
same,outcome,[7],inactive
same,outcome,[8],inactive
same,outcome,[10],inactive
C=C(C)C(=O)[O][Sn]([CH2]CCC)([CH2]CCC)[CH2]CCC,outcome,[1],inactive
same,AC50,[2],0.656 µM (active)
same,AC50,[3],0.68 µM (active)
same,AC50,[4],0.412 µM (active)
same,AC50,[9],0.514 µM (active)
same,outcome,[6],inactive
same,AC50,[7],0.0903 µM (active)
same,outcome,[8],inactive
same,outcome,[10],inactive
O=C(c1ccccc1)C(Cl)Cl,outcome,[1],inactive
same,outcome,[2],inactive
same,outcome,[3],inactive
same,AC50,[4],26.7 µM (active)
same,AC50,[9],26.8 µM (active)
same,outcome,[6],inactive
same,outcome,[7],inactive
same,outcome,[8],inactive
same,AC50,[10],25.7 µM (active)
COc1ccccc1OC,outcome,[1],inactive
same,outcome,[2],inactive
same,outcome,[3],inactive
same,outcome,[4],inactive
same,outcome,[9],inactive
same,outcome,[6],inactive
same,outcome,[7],inactive
same,outcome,[8],inactive
same,outcome,[10],inactive
Cn1sc(Cl)cc1=O,outcome,[1],inactive
same,outcome,[2],inactive
same,outcome,[3],inactive
same,outcome,[4],inactive
same,outcome,[5],inactive
same,outcome,[6],inactive
same,AC50,[7],100 µM (active)
same,outcome,[8],inactive
same,outcome,[10],inactive
COC(=O)Cc1ccccc1,outcome,[1],inactive
same,outcome,[2],inactive
same,outcome,[3],inactive
same,outcome,[4],inactive
same,outcome,[9],inactive
same,outcome,[6],inactive
same,outcome,[7],inactive
same,outcome,[8],inactive
same,outcome,[10],inactive
CCN1CCC2(CC1)COc1cc3c(cc12)N(C(=O)c1ccc(-c2ccc(-c4nnc(C)o4)cc2C)cc1)CC3,outcome,[1],inactive
same,outcome,[2],inactive
same,outcome,[3],inactive
same,outcome,[4],inactive
same,outcome,[9],inactive
same,outcome,[6],inactive
same,outcome,[7],inactive
O=C(OC1CCCCC1)c1ccccc1C(=O)OC1CCCCC1,AC50,[1],11.2 µM (active)
same,outcome,[2],inactive
same,outcome,[3],inactive
same,AC50,[4],23.5 µM (active)
same,outcome,[5],inactive
same,AC50,[6],0.58 µM (active)
same,AC50,[8],8.39 µM (active)
same,outcome,[10],inactive
C=CCc1ccc(OC)cc1,outcome,[1],inactive
same,outcome,[2],inactive
same,outcome,[3],inactive
same,outcome,[4],inactive
same,outcome,[5],inactive
same,AC50,[6],26.6 µM (active)
same,outcome,[7],inactive
same,outcome,[8],inactive
same,outcome,[10],inactive
O=C(CCl)CCl,AC50,[1],45.6 µM (active)
same,AC50,[2],33.4 µM (active)
same,AC50,[3],58.7 µM (active)
same,AC50,[4],48.9 µM (active)
same,AC50,[9],41.3 µM (active)
same,AC50,[6],49.3 µM (active)
same,outcome,[7],inactive
same,outcome,[8],inactive
CCCCCCCCSC(=O)Oc1cc(Cl)nnc1-c1ccccc1,outcome,[1],inactive
same,outcome,[2],inactive
same,outcome,[3],inactive
same,outcome,[4],inactive
same,AC50,[9],146 µM (active)
same,AC50,[6],27.1 µM (active)
same,outcome,[7],inactive
same,outcome,[8],inactive
CCC(C)c1cccc(C(C)CC)c1O (centres undefined),outcome,[1],inactive
same,outcome,[2],inactive
same,outcome,[3],inactive
same,outcome,[4],inactive
same,outcome,[9],inactive
same,AC50,[6],5.61 µM (active)
same,outcome,[7],inactive
same,outcome,[8],inactive
same,outcome,[10],inactive
C=C(C)C#N,outcome,[1],inactive
same,outcome,[2],inactive
same,outcome,[3],inactive
same,outcome,[4],inactive
same,outcome,[5],inactive
same,outcome,[6],inactive
same,outcome,[8],inactive
COP(=S)(OC)Oc1c(Cl)cc(C)cc1Cl,outcome,[1],inactive
same,outcome,[2],inactive
same,outcome,[3],inactive
same,AC50,[4],27.1 µM (active)
same,outcome,[5],inactive
same,AC50,[6],4.62 µM (active)
same,outcome,[7],inactive
same,outcome,[10],inactive
CC(=O)OC(c1ccccc1)C(Cl)(Cl)Cl (centres undefined),outcome,[1],inactive
same,outcome,[2],inactive
same,outcome,[3],inactive
same,outcome,[4],inactive
same,outcome,[9],inactive
same,AC50,[6],48.6 µM (active)
same,outcome,[7],inactive
same,outcome,[8],inactive
O=Cc1cccc(Oc2ccccc2)c1,outcome,[1],inactive
same,outcome,[2],inactive
same,outcome,[3],inactive
same,outcome,[4],inactive
same,outcome,[5],inactive
same,outcome,[6],inactive
same,outcome,[7],inactive
same,outcome,[8],inactive
COc1ccc(C=O)cc1OC,outcome,[1],inactive
same,outcome,[2],inactive
same,outcome,[3],inactive
same,outcome,[4],inactive
same,outcome,[5],inactive
same,AC50,[6],32 µM (active)
same,outcome,[8],inactive
same,outcome,[10],inactive
CCCCC(CC)CO[N+](=O)[O-] (centres undefined),AC50,[1],4.37 µM (active)
same,AC50,[2],151 µM (active)
same,outcome,[3],inactive
same,outcome,[4],inactive
same,outcome,[9],inactive
same,outcome,[6],inactive
same,outcome,[7],inactive
same,AC50,[8],99.5 µM (active)
CC(=[OH+])/C=C(/C)[O-].CC(=[OH+])/C=C(/C)[O-].CC(=[OH+])/C=C(/C)[O-].[Fe],outcome,[1],inactive
same,outcome,[2],inactive
same,outcome,[3],inactive
same,outcome,[4],inactive
same,outcome,[9],inactive
same,outcome,[6],inactive
same,outcome,[7],inactive
same,outcome,[8],inactive
CC12CC1(C)C(=O)N(c1cc(Cl)cc(Cl)c1)C2=O (centres undefined),outcome,[1],inactive
same,outcome,[2],inactive
same,outcome,[3],inactive
same,outcome,[4],inactive
same,outcome,[9],inactive
same,AC50,[6],4.87 µM (active) [middle of 4 runs]
same,outcome,[7],inactive
same,outcome,[8],inactive
same,outcome,[10],inactive
CNC,outcome,[1],inactive
same,outcome,[2],inactive
same,outcome,[3],inactive
same,outcome,[4],inactive
same,outcome,[9],inactive
same,outcome,[6],inactive
same,outcome,[7],inactive
same,outcome,[8],inactive
same,outcome,[10],inactive
COS(=O)(=O)c1ccc(C)cc1,outcome,[1],inactive
same,outcome,[2],inactive
same,outcome,[3],inactive
same,outcome,[4],inactive
same,outcome,[9],inactive
same,outcome,[6],inactive
same,outcome,[7],inactive
same,outcome,[8],inactive
same,outcome,[10],inactive
CCOP(=S)(OCC)Oc1ccc(S(C)=O)cc1 (centres undefined),outcome,[1],inactive
same,outcome,[2],inactive
same,outcome,[3],inactive
same,outcome,[4],inactive
same,outcome,[9],inactive
same,AC50,[6],15.9 µM (active)
same,outcome,[7],inactive
same,outcome,[8],inactive
same,outcome,[10],inactive
